From PubChem
AID923: qHTS Assay for Allosteric/Competitive Inhibitors of Caspase-1: Spectroscopic Profiling in AFC Spectral Region; compound fluorescence, AFC spectral region (405/520 nm); Potency, µM (titrated, usually from 57.5 µM), most hits filed as activators; 75,000 compounds, 1.1% hits
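Compound autofluorescence profiled at 405 nm ex/520 nm em during kinetic caspase 1 run (50 nM enzyme, 5 uM Ac-WEHD-AFC, HEPES pH 7.5, 10 mM DTT). Titration up to 57 uM; baseline from regression intercept, normalized to AFC standard curve.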
HSD17B inh: HSD17B dehydrogenase inhibition; Q99714; 75,000 compounds, 7.6% hits; AID 893; recombinant HSD17B10, NADH fluorescence kinetic; Potency, µM (highest dose often 57.1 µM), hits mostly inhibitors;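 also: the protocol describes HADH2 (HSD17B10) and not the HSD17B4 of the title; nearly all actives have a fitted effect of over 70% in size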
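20 nM HADH2, pH 9.0 Tris/Tween; cpd preinc 15 min RT; start w/ 1 mM NAD+ + 90 uM b-hydroxybutyryl-CoA; kinetic fluor ex360/em450 q30s x 4 min; delta last-first.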
4MU fluor: compounds fluorescent in 4-MU spectral region; 59,000 compounds, 11% hits; max dye-equivalent concentration, M; compound autofluorescence, 340/450 nm, 4-MU equivalents; stronger effect = higher value; in the data active = max dye-equivalent concentration above about 10 nM; inconclusive = mostly about 1.1 nM to 9.6 nM
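Compounds in 100 mM Tris, pH 8.0, incubated 15 min at room temperature, then fluorescence read at 340 nm excitation/450 nm emission. Signal converted to 4-MU dye-equivalent concentration using an on-plate six-point 4-MU standard curve.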
HADH2 inhib: blocks human hydroxyacyl-CoA dehydrogenase type II; Q99714; recombinant HADH2, NADH fluorescence, beta-hydroxybutyryl-CoA; Potency, µM (top dose mostly 57.1 µM), hits mostly inhibitors; 73,000 compounds, 3.4% hits; also: nearly all actives have a fitted effect of over 60% in size
Target sequence (Q99714 whole entry, looked up, one chain of several): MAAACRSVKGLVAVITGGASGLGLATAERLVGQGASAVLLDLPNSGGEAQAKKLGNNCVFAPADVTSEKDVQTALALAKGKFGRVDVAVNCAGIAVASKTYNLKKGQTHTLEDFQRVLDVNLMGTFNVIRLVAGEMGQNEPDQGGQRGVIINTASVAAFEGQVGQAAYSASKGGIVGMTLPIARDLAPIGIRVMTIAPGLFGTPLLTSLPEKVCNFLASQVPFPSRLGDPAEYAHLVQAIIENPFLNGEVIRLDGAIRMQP
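NADH fluorescence (ex 360/em 450 nm) read every 30 s for 4 min; activity taken as last-minus-first time point difference. Enzyme 20 nM, NAD+ 1 mM, beta-hydroxybutyryl-CoA 90 uM, pH 9.0 Tris buffer.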
CRE Fsk mod: alters forskolin-stimulated CRE reporter signaling in CHO cells; AID 662; Potency, µM (doses to about 38.2 µM), usual class: activators; 71,000 compounds, 2.5% hits; CHO CRE-bla reporter (cAMP response element driving beta-lactamase), forskolin EC10, beta-lactamase ratio; active = well fitted activation curve with a large enough effect in the signal ratio, with a control signal flat, not every such curve was filed as active; inconclusive = small, poorly fitted or top-dose-only effect, or effect the other way, or a change in a side signal; the % refers to the signal ratio
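CRE-bla CHO reporter cells treated with compound titration plus EC10 NKH 477 (water-soluble forskolin), incubated 3 h at 37 °C; CCF4 loading 2 h at room temperature, 460/530 nm emission ratio read, AC50 values derived for positive or negative modulators.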
A350 fluor: compounds fluorescent in Alexa 350 spectral region; Compound autofluorescence, 340/450 nm, Alexa 350 dye-equivalents; stronger effect = higher value; max dye-equivalent concentration, M; 59,000 compounds, 11% hits; AID 590; in the data active = max dye-equivalent concentration above about 10 nM; inconclusive = mostly about 1.1 nM to 9.6 nM
CHO tox 24h: CHO cell toxicity at 24 h by ATP luminescence; shares compounds with CRE Fsk mod; CRE-bla CHO viability, ATP luminescence, 24 h; activity, negative = viability loss, % at 46.1 µM; 120 tested, under 10 active; AID 905
CHO tox 40h: cytotoxicity in CRE-bla CHO cells at 40 h. 120 tested, under 10 active. CRE-bla CHO viability, ATP luminescence, 40 h. shares compounds with CRE Fsk mod. Potency, µM, actives largely listed as inhibitors
CRE-luc potent: confirmation of CRE signaling potentiators in HEK293 CREB reporter cells; shares compounds with CRE Fsk mod; HEK293 CRE-luc2P, NKH477 EC10 potentiation, luminescence, 4 h; Potency, µM (top dose mostly 38.3 µM), actives largely listed as activators; 120 compounds, 80% hits; AID 907
Numbers stand for hits; - = inactive; ? = inconclusive; . = no result given; [ ] = another dose, or the depositor's remark. A selection: hits, their analogues and other compounds. The true share with any hit is near 14%. Unless noted, calls follow the shape of the dose curve; as a rule, active = well fitted curve in the direction sought with a large enough effect; inconclusive = small, poorly fitted or top-dose-only effect, or another doubt; inactive = no such curve, though single readings can be large; an effect the other way counts as inactive or inconclusive.

SMILES	AID923	HSD17B inh	4MU fluor	HADH2 inhib	CRE Fsk mod	A350 fluor	CHO tox 24h	CHO tox 40h	CRE-luc potent
CC(=O)O[C@]1(C(C)=O)CC[C@H]2[C@@H]3C=C(Cl)C4=CC(=O)[C@@H]5C[C@@H]5[C@]4(C)[C@H]3CC[C@@]21C	-	-	.	-	-	.	.	.	.
Nc1nc(CSCc2ccccc2)nc(N2CCOCC2)n1	-	-	-	-	-	-	-	-	2.8µM
CCOc1ccc(C2=Nn3c(nnc3-c3ccccc3)SC2)cc1Cl	-	-	-	-	0.079µM	-	-	-	1.6µM
O=C1CCCC2=C1C(c1ccccc1O)C1=C(CCCC1=O)O2	-	-	-	-	-	-	.	.	.
COc1ccc(Nc2nc(Nc3ccc(OC)cc3)nc(-n3[nH]c(=O)c(C)c3C)n2)cc1	.	.	-	.	.	-	?	?	0.5µM
O=C(Nc1ccccc1C(F)(F)F)c1cc(S(=O)(=O)N2CCOCC2)ccc1F	-	-	-	-	-	-	.	.	.
COc1ccc(C2=Nn3c(nnc3-c3ccccc3OC)SC2)cc1OC	-	-	-	-	1.3µM	-	?	-	0.04µM
CC[C@]1(O)C[C@@H]2CN(CCc3c([nH]c4ccccc34)[C@](C(=O)OC)(c3cc4c(cc3OC)N(C)[C@H]3[C@](O)(C(=O)OC)[C@@H](C(=O)OC)[C@@]5(CC)C=CCN6CC[C@@]43[C@@H]65)C2)C1	-	-	.	-	0.25µM	.	?	?	-
O=C1[C@H]2[C@H]3[C@H](O)[C@H](O)C/C(=N/OC[C@@H](O)COCc4ccco4)[C@H]3CC[C@@H]2C(=O)N1Cc1ccc2c(c1)OCO2	-[11.5 µM]	-[11.4 µM]	.	-[11.4 µM]	.	.	.	.	.
CCN(C(=O)c1cn(C)c(=O)c2cc(OC)c(OC)cc12)c1ccccc1C	-	-	-	-	?	-	-	-	5µM
Cn1c(/C(C#N)=C/Nc2ccccn2)nc2ccccc21	.	.	?	.	.	1.5e-08M	-	-	13µM
c1cnc(N2CCN(c3nc4ccccc4n4cnnc34)CC2)nc1	-	-	-	?	2.5µM	-	-	?	7.9µM
Cc1cccc(N2CCN(c3nc4ccccc4n4cnnc34)CC2)c1C	-	?	.	-	-	.	.	.	.
CCn1c2ccccc2c2nnc(SCc3cc(=O)n4ccsc4n3)nc21	-	-	-	-	1µM	-	-	?	5µM
Cc1nc(NS(=O)(=O)c2cccs2)c2c3c(sc2n1)CCC3	-	-	?	-	-	?	.	.	.
O=C(Nc1ccccc1O)c1cc(S(=O)(=O)N2CCOCC2)ccc1Cl	-	-	-	-	-	-	-	-	16µM
O=C(NCCN1CCOCC1)c1cccc(S(=O)(=O)N2CCCCCC2)c1	-	-	-	-	-	?	.	.	.
C=CCn1c(C(C)NC(=O)COC)nc2ccccc21 (stereo not drawn)	-	-	.	-	-	.	.	.	.
